Measurements reported in the supplement of paper PMC7156485.

Key:
Settings in all cases: concentration: 10 µM; 24 h
HCC1569 [1] = assay: cell number relative to DMSO (% of DMSO); higher = more cells (less growth inhibition / toxicity)
In short: (§1)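 In 384-well plates holding 800 HCC1569 or TDF cells per well in RPMI with 10% FBS, compounds were tested at 10 µM for 24 h at 37 °C in triplicate. Fixation used 3.7% formaldehyde. Staining used a rabbit anti-H1.0 antibody with an AlexaFluor 647 secondary, plus DAPI. Each value, H1.0 nuclear intensity or cell number, is a median of replicates shown as percent of the plate control, and HCC1569 values were smoothed for positional effects.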

TDF [2] = assay: as above
In short: as §1

TDF [3] = assay: H1.0 immunofluorescence intensity relative to DMSO (% of DMSO); higher = stronger H1.0 induction, active = 120 or more
In short: as §1

HCC1569 [4] = assay: H1.0 immunofluorescence intensity relative to DMSO (% of DMSO); higher = stronger H1.0 induction, active = 140 or more
In short: as §1
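Throughout, for H1.0 immunofluorescence intensity relative to DMSO: TDF is a line of transformed human dermal fibroblasts of mesenchymal origin.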
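Throughout, for cell number relative to DMSO: TDF denotes transformed human dermal fibroblasts of mesenchymal origin.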

SMILES | cell number (HCC1569 [1]) | cell number (TDF [2]) | H1.0 immunofluorescence intensity (TDF [3]) | H1.0 immunofluorescence intensity (HCC1569 [4])
Nc1ccc(CCN2CCN(c3cccc(C(F)(F)F)c3)CC2)cc1 | 95.1 | 98.9 | 99.4 (inactive) | 107 (inactive)
Br.C#CCOC(=O)C1=CCCN(C)C1 [Arecaidine propargyl ester hydrobromide] | 100 | 98.1 | 93.1 (inactive) | 92.2 (inactive)
C[N+]1(C)CCc2cc3c(cc2C1C1OC(=O)c2c1ccc1c2OCO1)OCO3.[Br-] (single isomer, unassigned; (-)) [(-)-Bicuculline methbromide, 1(S), 9(R)] | 101 | 104 | 94.2 (inactive) | 96.4 (inactive)
CP(=O)([O-])C1=CC[NH2+]CC1 | 96.6 | 98.6 | 91.8 (inactive) | 102 (inactive)
Br.COc1c2c(cc3c1OCO3)CCN(C)C2 [Hydrocotarnine HBr] | 102 | 107 | 104 (inactive) | 92.6 (inactive)
O=C1NCN(c2ccccc2)C12CCN(CC1COc3ccccc3O1)CC2 (centres undefined) [Spiroxatrine] | 98.9 | 105 | 101 (inactive) | 97.4 (inactive)
CC(=CC=CC(C)C(=O)O)C1CNC(C(=O)O)C1CC(=O)O (centres undefined) [Domoic acid] | 101 | 109 | 93.6 (inactive) | 86.3 (inactive)
Cc1[nH]c2ccc(O)cc2c1CCN.O=C(O)C=CC(=O)O [2-Methyl-5-hydroxytryptamine maleate] | 106 | 98.7 | 98.3 (inactive) | 85.2 (inactive)
CCC12C=CCN3CCC4(c5ccc(OC)cc5N(C)C4C(O)(C(=O)OC)C1OC(C)=O)C32 (centres undefined) [Vindoline] | 102 | 91.6 | 91.7 (inactive) | 90.1 (inactive)
CC(C)=CCCC1=CC(=O)c2c(O)ccc(O)c2C1=O [Deoxyshikonin] | 32 | 34.6 | 119 (inactive) | 171 (active)
CCCN(CCC)C1Cc2cc(OC)c(OC)cc2C1.O=C(O)C=CC(=O)O | 103 | 107 | 97.7 (inactive) | 102 (inactive)
NC1CC1c1ccccc1 (centres undefined) [Tranylcypromine] | 102 | 117 | 109 (inactive) | 96 (inactive)
CC(=O)OCC1=CC2C3C(C)(C)C3(OC(=O)Cc3ccccc3)CC(C)C2(O)C2C=C(C)C(=O)C2(O)C1 (centres undefined) [12-Deoxyphorbol 13-phenylacetate 20-acetate] | 90.8 | 74 | 105 (inactive) | 137 (inactive)
Br.CC(Cc1ccc(O)cc1)NCC(O)c1cc(O)cc(O)c1 (centres undefined) [Fenoterol hydrobromide] | 104 | 105 | 88.3 (inactive) | 112 (inactive)
Cl.NCCc1c[nH]c2ccc(O)cc12 [Serotonin hydrochloride] | 102 | 118 | 90.1 (inactive) | 92.2 (inactive)
NCCc1c[nH]c2ccc(C(N)=O)cc12.O=C(O)C=CC(=O)O [5-Carboxamidotryptamine maleate] | 100 | 103 | 91.3 (inactive) | 87.6 (inactive)
